Compound activity: PubChem, several laboratories
Hits are enriched below; roughly 2.3% of the tested compounds scored in any of these assays.
UBC13 inh: UBC13 polyubiquitin chain formation inhibitors, primary screen, biochemical, TR-FRET, uHTS. inhibition, % at 20 µM. hit rate 0.47% among 330,000. Ubiquitin-conjugating enzyme E2 N (Homo sapiens), P61088; in the data active = inhibition above about 45%, passing the limit was not always enough
Target sequence (P61088 whole entry, looked up): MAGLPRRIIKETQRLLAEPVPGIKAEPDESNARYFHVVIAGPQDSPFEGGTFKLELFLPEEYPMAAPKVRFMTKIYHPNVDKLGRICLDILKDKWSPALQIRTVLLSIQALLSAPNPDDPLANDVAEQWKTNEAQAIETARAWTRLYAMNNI
MEKK2mut PB1 HTS: MEK5 binding signal on mutant MEKK2 PB1, primary screen, biochemical, multiplex bead flow cytometry, Alexa488-MEK5; Alexa488-MEK5 binding to MEKK2 mutant; percent response, % at 10 µM; hit rate 0.35% among 290,000; AID 1530, 2009; in the data active = percent response above about 24%, passing the limit was not always enough
MEKK3 PB1 HTS: modulators of MEKK3-MEK5 PB1 binding, primary screen, biochemical, wildtype MEKK3, multiplex bead flow cytometry, Alexa488-MEK5; bead-based flow cytometry, Alexa488-MEK5 binding to MEKK3; actives lie on both sides; 0 = blocked by unlabeled MEK5, 100 = vehicle; Mitogen-activated protein kinase kinase kinase 3 (Homo sapiens), Q99759; hit rate 1.4% among 290,000; binding response (% of control), % at 10 µM;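 active = binding response more than 3 SD above or below the average of its plate-row segment, actives on both sides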;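 also: Alexa488 bead fluorescence after subtracting the streptavidin-only scavenger bead signal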
MEKK2 WT-MEK5: modulators of MEK5 binding to wildtype MEKK2, primary screen, biochemical, multiplex bead flow cytometry, Alexa488-MEK5. Alexa488-MEK5 binding to MEKK2 WT; actives lie on both sides. Mitogen-activated protein kinase kinase kinase 2 (Homo sapiens), Q9Y2U5. binding response (% of control), % at 10 µM. hit rate 1.1% among 290,000; in the data active = binding response below about 67% or above about 130%
MEKK2wt confirm: modulators of MEK5 binding to wildtype MEKK2, confirmation, biochemical, single concentration, multiplex bead flow cytometry; shares compounds with MEKK3 PB1 HTS; Alexa488-MEK5 binding to MEKK2 WT; actives lie on both sides; binding response (% of control), % at 10 µM; hit rate 2.4% among 5,900; in the data active = binding response below about 16% or above about 210%; inactive = in between
MEKK2mut-MEK5: mutant MEKK2 PB1-MEK5 binding signal retest – biochemical, single concentration, multiplex bead flow cytometry, confirmation. shares compounds with MEKK3 PB1 HTS. Alexa488-MEK5 binding to MEKK2 mutant. percent response, % at 10 µM. hit rate 2% among 5,900; in the data active = percent response mostly above about 71%, no sharp cut-off; inactive = mostly below about 38%;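 also: higher means compound restores mutant binding toward wildtype level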
MEKK3-MEK5 inh: MEKK3 wild-type PB1 binding to MEK5, inhibitors, confirmation, biochemical, bead multiplex flow cytometry, single concentration, wildtype; shares compounds with MEKK3 PB1 HTS; Alexa488-MEK5 binding to MEKK3; hits give low values; binding response (% of control), % at 10 µM; hit rate 1.8% among 5,900;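 active = binding response below 72% of control, or above a set upper limit, though filed actives all read lower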;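 also: lower values mean stronger disruption of MEK5 binding to MEKK3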
Of the large screens only hits and unclear results are named; the others gave an inactive call (follow-up assays come after a bar, where shown); [ ] = remark or other dose.

CCOC(=O)Cn1nc(C)n(-c2cccc(Cl)c2)c1=O	none
CCn1cc(CNCc2cn(-c3ccccc3C)nc2-c2ccc(OC)c(F)c2)cn1	none
COc1ccc(/C=N/Nc2ccc(C(F)(F)F)cc2[N+](=O)[O-])cc1O	MEKK3 PB1 HTS 131.0 | MEKK2wt confirm inactive | MEKK2mut-MEK5 inactive | MEKK3-MEK5 inh inactive
CC(=O)NCCNC(=O)c1oc2ccccc2c1CSc1ncn[nH]1	MEKK3 PB1 HTS 75[inhibitor] | MEKK2wt confirm inactive | MEKK2mut-MEK5 inactive | MEKK3-MEK5 inh inactive
Cc1cccc(OCCNC(=O)CCc2ccccc2)c1	none (no result: MEKK2mut PB1 HTS, MEKK3 PB1 HTS, MEKK2 WT-MEK5)
CN(CC(=O)NCc1ccccn1)S(=O)(=O)c1ccc2ccccc2c1	MEKK3 PB1 HTS 135 | MEKK2wt confirm inactive | MEKK2mut-MEK5 inactive | MEKK3-MEK5 inh inactive
CCC(=O)c1cc2c(C)cc(=O)oc2c(C)c1OC(C)=O	none
COc1ccc(C2c3c(ncn(Cc4ccco4)c3=N)Oc3ccc4ccccc4c32)cc1 (centres undefined)	MEKK2mut PB1 HTS 56, MEKK2 WT-MEK5 185 | MEKK2wt confirm inactive | MEKK2mut-MEK5 inactive | MEKK3-MEK5 inh inactive
CC(Cc1c[nH]c2ccccc12)C(=O)O (centres undefined)	none
Cc1cc(-c2nn(-c3ccccc3F)cc2CN2CCC(O)CC2)c(C)s1	none
O=C(C1CC(=O)N(c2ccc(Cl)cc2)C1)N1CCC(c2nc3ccccc3[nH]2)CC1 (centres undefined)	none (no result: MEKK2mut PB1 HTS, MEKK3 PB1 HTS, MEKK2 WT-MEK5)
O=C(NCc1ccccc1)C(=O)NCC1OCCN1C(=O)c1cccs1 (centres undefined)	MEKK3 PB1 HTS 132.0 | MEKK2wt confirm inactive | MEKK2mut-MEK5 inactive | MEKK3-MEK5 inh inactive
O=C(Nc1ccccc1)N(C1=NCCCCS1)c1ccccc1	none
CCCP(=O)(CCC)CCP(=O)(c1ccccc1)c1ccccc1	MEKK3 PB1 HTS 63.0[inhibitor] | MEKK2wt confirm inactive | MEKK2mut-MEK5 inactive | MEKK3-MEK5 inh inactive
Cc1ccc(CNS(=O)(=O)c2ccc(C)s2)cc1	none
COCCN1C(=O)/C(=C/c2ccc(N3CCCC3)cc2C)SC1=S	MEKK2 WT-MEK5 20.0[inhibitor] | MEKK2wt confirm inactive | MEKK2mut-MEK5 inactive | MEKK3-MEK5 inh 56.0
COC(=O)C1=C(C)N(Cc2ccccc2)C(=NCc2cc(OC)c(OC)c(OC)c2)N[C@H]1c1cccc(F)c1	none
COc1ccccc1CNC(=O)Cc1csc(NC(=O)Nc2ccccc2OC)n1	none (no result: MEKK2mut PB1 HTS, MEKK3 PB1 HTS, MEKK2 WT-MEK5)
Cc1ccc(C(=O)CCC(=O)Nc2ccccc2C)c(C)c1	none
CC(=O)c1ccc(-c2ccccc2OC(F)(F)F)o1	MEKK3 PB1 HTS 49.0[inhibitor] | MEKK2wt confirm inactive | MEKK2mut-MEK5 inactive | MEKK3-MEK5 inh inactive
Cc1ccc(NS(=O)(=O)c2cc(C(=O)N(C)C3CCN(C)CC3)ccc2Cl)cc1Cl	none (no result: MEKK2mut PB1 HTS, MEKK3 PB1 HTS, MEKK2 WT-MEK5)
Cc1cc(-c2nnnn2-c2cc(Cl)cc(Cl)c2)no1	MEKK3 PB1 HTS 131.0 | MEKK2wt confirm inactive | MEKK2mut-MEK5 inactive | MEKK3-MEK5 inh inactive
CN(C(=O)CSc1nnc(-c2c[nH]c3ccccc23)n1C1CC1)C1CCS(=O)(=O)C1 (centres undefined)	none (no result: MEKK2mut PB1 HTS, MEKK3 PB1 HTS, MEKK2 WT-MEK5)
Cc1ccc2cc(C#N)c(N3CCCN(C(=S)NCCCN(C)C)CC3)nc2c1	none
Nc1nc(Cl)cc(-c2ccccc2)n1	none
CC(C)[C@H](CO)N(Cc1cccc(F)c1)c1nc(Nc2cccc(Cl)c2)c2ncn(C(C)C)c2n1	none
Cc1[nH]c(=O)c(S(=O)(=O)c2ccccc2)c(C)c1Cl	none
C=CCc1c(OC(C)=O)c2ccccc2n(C)c1=O	MEKK3 PB1 HTS 147.0 | MEKK2wt confirm inactive | MEKK2mut-MEK5 inactive | MEKK3-MEK5 inh inactive
Fc1ccccc1NC(=S)Nn1cnnc1	none
COc1ccc(-c2nnn(CC(=O)c3ccc4c(c3)OCCO4)n2)cc1OC	MEKK3 PB1 HTS 123 | MEKK2wt confirm inactive | MEKK2mut-MEK5 inactive | MEKK3-MEK5 inh inactive
